Bioassay records as filed in PubChem.
GDH-TPI counter-1: GDH-TPI coupling enzyme inhibitors, primary screen, artefact control for M. tuberculosis FBA inhibitor project, biochemical, absorbance, full deck. GDH-TPI coupled enzyme counterscreen, NADH absorbance. inhibition, % at 4.8 µM. actives 1.2% (n = 360,000). AID 588335, 2011; in the data active means inhibition above about 30%;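 further: 0% = DMSO wells and 100% = wells lacking the enzyme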
Mtb FBA inh: Mtb FBA enzyme inhibitors, primary screen, biochemical, fluorescence, strain H37Rv. purified M. tuberculosis FBA, fluorescence read-out. inhibition, % at 1 µM. actives 2.3% (n = 360,000). AID 588726, 2011;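 further: 0% = vehicle and 100% = reference inhibitor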
Target sequence (P9WQA3 whole entry, looked up): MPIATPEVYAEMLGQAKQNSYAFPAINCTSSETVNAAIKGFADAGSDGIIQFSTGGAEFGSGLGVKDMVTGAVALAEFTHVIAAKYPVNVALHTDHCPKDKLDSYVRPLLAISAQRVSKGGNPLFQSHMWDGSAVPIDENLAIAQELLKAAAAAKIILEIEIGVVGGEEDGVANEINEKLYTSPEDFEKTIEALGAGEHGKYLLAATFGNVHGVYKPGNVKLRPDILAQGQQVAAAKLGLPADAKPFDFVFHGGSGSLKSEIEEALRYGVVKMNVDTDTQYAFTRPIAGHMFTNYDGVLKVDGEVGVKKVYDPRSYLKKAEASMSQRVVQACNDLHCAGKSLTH
Yp Topo-I inh: Yersinia pestis topoisomerase I inhibitors, primary screen, biochemical, cleavage product accumulation, plate reader, single point; DNA topoisomerase I (Yersinia pestis CO92); actives 0.064% (n = 360,000); activity, % at 10 µM; Y. pestis Topo-I cleavage product accumulation; in the data active means activity above about 50%, passing the limit was not always enough
TcdB inh: TcdB glycohydrolase inhibitors, primary screen, biochemical, single point, plate reader; TcdB glycohydrolase enzymatic assay; inhibition, % at 9.99 µM; actives 0.24% (n = 350,000); in the data active means inhibition above about 10%
PrPC surface inh: inhibitors of human cell surface prion protein PrPC, primary screen, cell-based, TR-FRET; Major prion protein (Homo sapiens), P04156; TR-FRET read-out; inhibition, % at 13.8 µM; actives 0.43% (n = 370,000); AID 720596, 2013; in the data active means inhibition above about 24%; further: 0% = median of the test wells and 100% = reference compound wells
Mtb FBA confirm: M. tuberculosis aldolase blockers, biochemical, fluorescence, strain H37Rv, confirmation | shares compounds with Mtb FBA inh | purified M. tuberculosis FBA, fluorescence read-out | inhibition, % at 1 µM | actives 78% (n = 5,600);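 further: 0% = vehicle wells and 100% = reference inhibitor wells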
GDH-TPI counter-2: GDH-TPI coupling enzyme inhibitors, artefact control for M. tuberculosis FBA inhibitor project, biochemical, fluorescence, high throughput. AID 652141, 2013. GDH-TPI coupled enzyme counterscreen. inhibition, % at 1 µM. shares compounds with Mtb FBA inh. actives 81% (n = 5,600); in the data active means inhibition above about 10%
An asterisk follows results filed as active; . = not tested or not shown; + = active, no number. Compounds with a hit are over-represented: about 3.2% of the library has one in this group of screens. Unless noted, no stated cut-off is given here; in the data, active means inhibition above about 27%; inactive means the rest.

SMILES | GDH-TPI counter-1 | Mtb FBA inh | Yp Topo-I inh | TcdB inh | PrPC surface inh | Mtb FBA confirm | GDH-TPI counter-2
C[C@@H]1CN([C@@H](C)CO)C(=O)c2cccc(NS(=O)(=O)c3ccc(F)cc3)c2O[C@@H]1CN(C)C(=O)Nc1ccccc1 | . | . | . | 0.0 | . | . | .
CCN1CCN(c2cc3c(nn2)Oc2ccccc2N3C)CC1 | 8.3 | 73.3* | 0.2 | . | -4.9 | 4.9 | -5.2
N/C(=N\NC(=O)c1ccc(F)cc1)c1cc2ccccc2oc1=O | 11.5 | 2.0 | 6.4 | 1.5 | 1.1 | . | .
COc1ccc2cc3cc(C(=O)N4CCN(c5ccccc5)CC4)oc3nc2c1 | 5.6 | 3.6 | -6.6 | . | -0.9 | . | .
COc1ccc([C@H]2CC(=O)C=C(c3ccc(C)cc3)C2)cc1OC | 4.0 | -0.8 | 41.7 | 1.1 | 0.9 | . | .
COc1cc(/C=C2/NC(=O)NC2=O)ccc1OCC(=O)Nc1ccc(F)cc1 | 15.2 | -0.9 | -3.8 | -0.6 | -10.3 | . | .
O=C1OCc2nc3cc4c(cc3c(-c3ccc(F)cc3)c21)OCO4 | 13.3 | 72.8* | -5.1 | -7.5 | 9.2 | 101.4* | 86.4*
COc1ccccc1Cn1c(/C=C/c2ccccc2)nc2ccccc21 | 14.3 | 64.8* | 28.0 | . | 3.8 | 97.9* | 76.6*
CC1=Nc2ccc(C)c3nc(C)cc(c23)N1c1ccc(C)cc1 | -6.6 | 30.1* | 9.1 | . | -7.7 | 60.2* | 38.4*
C=C(C)COc1ccc2c(C)c(CCC(=O)N3C[C@H]4C[C@@H](C3)c3cccc(=O)n3C4)c(=O)oc2c1 | 23.5 | 70.3* | 13.6 | 0.5 | 1.6 | 65.3* | 52.8*
COC(=O)COc1ccc2c(-c3ccc(OC)cc3)cc(=O)oc2c1 | 18.5 | 0.1 | 0.8 | . | 4.3 | . | .
CSc1nnc(-c2ccc(S(=O)(=O)N3CCOCC3)cc2)n1C | -4.4 | 23.2 | 7.2 | 2.6 | -0.3 | . | .
Cc1ccccc1S(=O)(=O)N1C[C@H](O)COC[C@@H]2O[C@H](CC(=O)N3CCN(C)CC3)CC[C@H]21 | . | . | . | 0.5 | . | . | .
Cc1ccc2nc(-c3ccc(NC(=O)CNC4CC4)cc3)sc2c1 | 14.4 | 27.7* | -6.8 | 0.5 | -6.9 | 48.1* | 39.0*
CSc1ccc(-c2cc3c(c4c2ccn4C)C2CCC3O2)cc1 (configuration not stated) | . | 100.7* | . | 0.7 | -2.5 | 14.0 | 11.5*
Nc1ccc(Nc2ccccc2)c(S(=O)(=O)O)c1 | 13.0 | 89.7* | 3.6 | -2.8 | 0.8 | 84.5* | 70.0*
C=C(C)COc1cc2oc(=O)c(CC(=O)N3C[C@H]4C[C@@H](C3)c3cccc(=O)n3C4)c(C)c2cc1Cl | 22.6 | 67.5* | 2.7 | 1.0 | 4.7 | 1.6 | -3.0
O=S(=O)(O)c1cc(O)c2ccc(Nc3ccccc3)cc2c1 | 7.7 | 35.0* | -18.9 | 1.5 | -5.8 | 3.9 | -1.0
CN1C(=O)c2cc(NC(=O)Cc3cccs3)ccc2OC[C@H]2O[C@@H](CC(=O)NCc3ccc(-c4ccccc4)cc3)CC[C@H]21 | . | . | . | 0.2 | . | . | .
COc1cc(OC)cc(-c2c(-c3ccc(F)cc3)c3cc(-c4ccc5[nH]ccc5c4)ccc3n2C)c1 | 24.7 | 49.4* | -1.2 | 0.9 | -3.7 | -3.8 | -4.6
CC1=CC(C/C(C)=C/COc2ccc3ccc(=O)oc3c2)OC1=O (configuration not stated) | 12.8 | 47.8* | 7.0 | -4.7 | 4.2 | 53.6* | 44.2*
CCN(CC)C(=O)[C@H]1C[C@H](CC(=O)NCCCN(C)C)C(=O)N2CCc3c([nH]c4cc(-c5ccco5)ccc34)[C@]12C | -3.3 | 46.5* | -10.1 | 1.5 | 4.1 | + | +
Cc1ccc2nc(-c3ccc(NC(=O)CSc4nc(N)cc(=O)[nH]4)cc3)sc2c1 | 23.7 | 36.5* | 12.8 | 0.8 | 9.4 | 72.5* | 42.5*
O=C(Oc1ccc2ccc(=O)oc2c1)c1cccs1 | 6.2 | 66.4* | -3.7 | 0.5 | 2.7 | 7.0 | -5.2
COc1ccccc1NC(=S)NC(=O)c1ccc(-c2ccc(Cl)cc2)o1 | 15.6 | 2.1 | -2.7 | . | 4.9 | . | .
SMILES | GDH-TPI counter-1 | Mtb FBA inh | Yp Topo-I inh | TcdB inh | PrPC surface inh | Mtb FBA confirm | GDH-TPI counter-2
N#Cc1c(C(F)(F)F)cc(-c2ccco2)nc1SCc1ccncc1 | -0.5 | 28.6* | 22.5 | . | -0.3 | 56.2* | 32.4*
Cc1ccc(S(=O)(=O)N[C@H]2C=C[C@@H](CC(=O)NCCN3CCCCC3)O[C@H]2CO)cc1 | . | . | . | -0.4 | . | . | .
CN1CCN(C(=O)C[C@@H]2CC[C@H]3[C@@H](COC[C@H](O)CN3Cc3ccc4c(c3)OCO4)O2)CC1 | . | . | . | 0.0 | . | . | .
CC(=O)N(C)C[C@@H]1Oc2ncc(C#Cc3ccccc3F)cc2C(=O)N([C@@H](C)CO)C[C@H]1C | . | . | . | -1.1 | . | . | .
CCC(=O)Nc1ccc2c(c1)OC[C@H](C)N(Cc1ccccc1C(=O)O)C[C@@H](C)[C@@H](OC)CN(C)C2=O | . | . | . | -0.3 | . | . | .
COc1ccc(-c2nc(-c3ccccc3)c(-c3cc([N+](=O)[O-])ccc3C)[nH]2)cc1OC | 12.0 | 1.1 | 9.7 | . | 5.7 | . | .
CC#Cc1cc2c(cc1O)CCC1C2CCC2(C)C(O)CCC12 (configuration not stated) | 9.6 | -0.3 | 0.9 | 1.2 | 16.2 | . | .
NS(=O)(=O)OCC1CCCCC1 | 4.0 | -2.1 | 2.1 | -5.1 | 0.4 | . | .
O=C(COc1ccc2c3c(c(=O)oc2c1)CCC3)NCC1CCC(C(=O)O)CC1 (configuration not stated) | 14.7 | 16.2 | 2.8 | 1.2 | -2.8 | . | .
CCN(CC)CCN1C(=O)c2ccccc2NC1c1ccc(Br)cc1 (configuration not stated) | 9.9 | 84.3* | -11.7 | 0.1 | -0.5 | 120.7* | 101.0*
C[C@@H]1CN([C@H](C)CO)C(=O)c2cc(NS(=O)(=O)c3cn(C)cn3)ccc2O[C@H]1CN(C)S(=O)(=O)c1ccc(F)cc1 | . | . | . | -1.0 | . | . | .
CNC(=O)N(O)C1N(/N=C/c2ccc(N(C)C)cc2)C(=S)SC1(C)C (configuration not stated) | 17.8 | -2.6 | -0.2 | 9.6 | 6.8 | . | .
O=C(CNC(=O)c1cccc(F)c1)N/N=C/c1ccc(O)c([N+](=O)[O-])c1 | 21.6 | -4.0 | -5.7 | 0.3 | -18.1 | . | .
Cn1nc(-c2ccc(Cl)cc2)c2cc(C(=O)NCCN3CCOCC3)sc21 | 1.4 | 33.7* | -6.0 | 2.2 | -3.6 | 40.6* | 26.3*
